Source: PubChem BioAssay (NCI)
Compounds without any hit were thinned out: in the full panel of roughly 83,000, 20% have a hit.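 How to read the values: 0–100, growth inhibition (40 = 60% inhibited); 0, no net growth; -100 to 0, cell death (-40 = 40% of starting cells died; -100 = all dead).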 Activity calls are given as the source filed them. Rule for the calls: active = growth percent below 10; inactive = the rest.

The compounds below were run on SK-MEL-2 melanoma (assay: NCI-60 one-dose screen, 48 h (100 = growth as untreated, 0 = no growth, -100 = all killed)). Details: 10 µM unless noted.

Q: With `C=CCSc1nc2ccccc2cc1/C=N/O` as the compound, how does the growth read?
A: 84.4% (inactive)

Q: How did the growth turn out when `COc1cc2ncn3c(=O)c4c5c(sc4nc3c2cc1OC)CCCC5` was run?
A: 91.4% (inactive)

Q: With `CCn1c(C)nc2cc(C(N)=O)ccc21` as the compound, how does the growth read?
A: 96% (inactive)

Q: With `O=C(CCCCCCN1CC(=O)N2[C@@H](c3ccccc3Cl)c3[nH]c4ccccc4c3C[C@H]2C1=O)NO` as the compound, how does the growth read?
A: 70.1% (inactive)

Q: With `Cc1nn(-c2ccccc2)c2nc3c(c(-c4ccc(Cl)cc4)c12)CNC1(CCSCC1)N3` as the compound, how does the growth read?
A: 134% (inactive)

Q: How did the growth turn out when `CCCCCc1nc2c(c3c1CCCC3)CCCC2` was run?
A: 80% (inactive)

Q: How did the growth turn out when `CCCCN(CCCC)CC(C)(C)C(O)c1ccc(OC)c2ccccc12` (stereo unspecified) was run?
A: 76.7% (inactive)

Q: With `COc1ccc(/C=C/c2c(C(=O)/C=C/c3ccc(F)cc3)c(C)nc3ccccc23)cc1` as the compound, how does the growth read?
A: 81.3% (inactive)

Q: For `O=C1CCC2=C3C4CCCCC4C(=O)C4CCCC(OC2C1)C34` (stereo unspecified), which growth is on record?
A: 3.05% (active)

Q: Which growth does the source give for `O=C(/C=C/c1cccc(O)c1)c1cccc(-n2cc(-c3ccc4ccccc4c3)[nH]c2=O)c1` here?
A: 84.4% (inactive)

Q: With `OC(COc1ccccc1Cl)COc1ccccc1Cl` as the compound, how does the growth read?
A: 107% (inactive)

Q: How did the growth turn out when `C[C@]12CC[C@@H]3c4cc(OC(F)F)c(O)cc4CC[C@H]3[C@@H]1CC[C@@H]2OS(N)(=O)=O` was run?
A: 42.1% (inactive)

Q: For `NC[C@H](O)c1ccc(O)c(O)c1`, which growth is on record?
A: 110% (inactive)

Q: How did the growth turn out when `O=C(NCCCNc1cc(-c2cn(-c3ccccc3)nc2-c2cccc(O)c2)ccn1)c1ccc(F)cc1` was run?
A: -8.95% (active)

Q: `Cc1c(C(=O)NC(Cc2ccccc2)C(O)C(=O)NCc2ccc(F)cc2)[nH]c2ccccc2c1=O` (stereo unspecified) was tested. Which growth did it give?
A: 108% (inactive)

Q: How did the growth turn out when `O=Cc1ccc(O)c2ncccc12` was run?
A: 71.2% (inactive)

Q: `CCc1ccccc1-n1c(-c2ccc(Cl)cc2)cc(-c2ccc(Cl)cc2)c(C#N)c1=O` was tested. Which growth did it give?
A: 103% (inactive)

Q: For `O=C(NCCCNc1cc(-c2cn(-c3ccccc3)nc2-c2cccc(O)c2)ccn1)c1cccc(O)c1`, which growth is on record?
A: 83.5% (inactive)

Q: With `O=C(NCCCNc1cc(-c2cn(-c3ccccc3)nc2-c2cccc(O)c2)ccn1)c1ccccc1` as the compound, how does the growth read?
A: 26.8% (inactive)

Q: How did the growth turn out when `C[C@H]1[C@H]2[C@H]3CC[C@@H]4[C@@]5(C)C/C(=C/c6cccnc6)C(=O)C(C)(C)[C@@H]5CC[C@@]4(C)[C@]3(C)CC[C@]23CO[C@]1(C)[C@@H](C(=O)/C=C\c1cccnc1)C3` was run?
A: -25.5% (active)

Q: With `O=C(Nc1cccc(Oc2nnc(Cl)c3ccccc23)c1)Nc1ccc(Cl)c(C(F)(F)F)c1` as the compound, how does the growth read?
A: -72.1% (active)

Q: How did the growth turn out when `Nc1cc2c3c(cccc3c1)C(=O)N(CCN1CCCC1)C2=O` was run?
A: 60.2% (inactive)

Q: Which growth does the source give for `COc1cccc(-c2nn(-c3ccccc3)cc2-c2ccnc(NCCNC(=O)Nc3ccccc3)c2)c1` here?
A: 46.8% (inactive)

Q: How did the growth turn out when `Fc1ccc(CNc2c3ccccc3nc3ccccc23)cc1F` was run?
A: 89.4% (inactive)

Q: With `COc1cccc(-c2nn(-c3ccccc3)cc2-c2ccnc(NCCNC(=O)Nc3ccc(Cl)c(Cl)c3)c2)c1` as the compound, how does the growth read?
A: -12.1% (active)

Q: How did the growth turn out when `c1coc(-c2c3ccc(=[N+]4CCCCC4)cc-3oc3cc(N4CCCCC4)ccc23)c1` was run?
A: -80.4% (active)

Q: How did the growth turn out when `O=[N+]([O-])c1ccc(OCCO)cc1` was run?
A: 105% (inactive)

Q: `O=C(Nc1cccc(Cl)c1)c1cc(N=Nc2ccc([N+](=O)[O-])cc2Cl)ccc1O` was tested. Which growth did it give?
A: -26.6% (active)

Q: For `CC(C)(C)OC(=O)Nc1ccc2c(c1)C(NC(=O)Nc1cccc(C#N)c1)CC(C)(C)O2` (stereo unspecified), which growth is on record?
A: 36.3% (inactive)

Q: How did the growth turn out when `c1ccc(-c2nc([P+](c3ccccc3)(c3ccccc3)c3ccccc3)c(N3CCOCC3)o2)cc1` was run?
A: -25.3% (active)

Q: Which growth does the source give for `Cc1ccc(Cl)c(NS(=O)(=O)c2ccc(-c3cnc(C4CC4)o3)cc2)c1` here?
A: 56.9% (inactive)

Q: How did the growth turn out when `COc1ccc(-c2nc3c(c(=O)n2C(C)=O)C(c2ccc(Cl)cc2)c2sc4c(Cl)cccc4c2O3)cc1` (stereo unspecified) was run?
A: -11.5% (active)

Q: With `NC(=O)c1ccc[n+](Cc2ccc(Cl)cc2Cl)c1` as the compound, how does the growth read?
A: 95.7% (inactive)

Q: `COc1cc(-c2nn(-c3ccccc3)cc2-c2ccnc(NCCNS(=O)(=O)c3ccc(Cl)cc3)n2)ccc1Cl` was tested. Which growth did it give?
A: 61.2% (inactive)

Q: Which growth does the source give for `COc1cccc(-c2nn(-c3ccccc3)cc2-c2ccnc(NCCNC(=O)Nc3cccc(C(F)(F)F)c3)c2)c1` here?
A: -25.2% (active)

Q: Which growth does the source give for `Nc1n[nH]c(-c2cc(Cl)ccc2O)c1-c1ccccc1` here?
A: 75.9% (inactive)

Q: With `C[n+]1cc2cc(C(N)=O)[nH]c3c(=N)c(Cl)c(N)c1c23` as the compound, how does the growth read?
A: 96.1% (inactive)

Q: Which growth does the source give for `CN(C)CC1C(=O)O[C@H]2[C@H]1CC/C(COC(=O)c1cc3ccccc3[nH]1)=C\CC[C@@]1(C)O[C@@H]21` (stereo partly specified) here?
A: -55% (active)

These compounds were tested on EKVX NSCLC in the same assay as above. Details: 10 µM unless noted.

Q: How did the growth turn out when `C=CCSc1nc2ccccc2cc1/C=N/O` was run?
A: 76.6% (inactive)

Q: `COc1cc2ncn3c(=O)c4c5c(sc4nc3c2cc1OC)CCCC5` was tested. Which growth did it give?
A: 83.2% (inactive)

Q: Which growth does the source give for `CCn1c(C)nc2cc(C(N)=O)ccc21` here?
A: 142% (inactive)

Q: How did the growth turn out when `O=C(CCCCCCN1CC(=O)N2[C@@H](c3ccccc3Cl)c3[nH]c4ccccc4c3C[C@H]2C1=O)NO` was run?
A: 82.2% (inactive)

Q: Which growth does the source give for `Cc1nn(-c2ccccc2)c2nc3c(c(-c4ccc(Cl)cc4)c12)CNC1(CCSCC1)N3` here?
A: 94% (inactive)

Q: With `CCCCCc1nc2c(c3c1CCCC3)CCCC2` as the compound, how does the growth read?
A: 77.1% (inactive)

Q: For `CCCCN(CCCC)CC(C)(C)C(O)c1ccc(OC)c2ccccc12` (stereo unspecified), which growth is on record?
A: 44% (inactive)

Q: How did the growth turn out when `COc1ccc(/C=C/c2c(C(=O)/C=C/c3ccc(F)cc3)c(C)nc3ccccc23)cc1` was run?
A: 63.1% (inactive)

Q: How did the growth turn out when `O=C1CCC2=C3C4CCCCC4C(=O)C4CCCC(OC2C1)C34` (stereo unspecified) was run?
A: 97.2% (inactive)

Q: How did the growth turn out when `O=C(/C=C/c1cccc(O)c1)c1cccc(-n2cc(-c3ccc4ccccc4c3)[nH]c2=O)c1` was run?
A: 11.2% (inactive)

Q: For `OC(COc1ccccc1Cl)COc1ccccc1Cl`, which growth is on record?
A: 106% (inactive)

Q: Which growth does the source give for `C[C@]12CC[C@@H]3c4cc(OC(F)F)c(O)cc4CC[C@H]3[C@@H]1CC[C@@H]2OS(N)(=O)=O` here?
A: 24.6% (inactive)

Q: Which growth does the source give for `NC[C@H](O)c1ccc(O)c(O)c1` here?
A: 113% (inactive)

Q: For `O=C(NCCCNc1cc(-c2cn(-c3ccccc3)nc2-c2cccc(O)c2)ccn1)c1ccc(F)cc1`, which growth is on record?
A: 48.2% (inactive)

Q: With `Cc1c(C(=O)NC(Cc2ccccc2)C(O)C(=O)NCc2ccc(F)cc2)[nH]c2ccccc2c1=O` (stereo unspecified) as the compound, how does the growth read?
A: 104% (inactive)

Q: Which growth does the source give for `O=Cc1ccc(O)c2ncccc12` here?
A: 66.1% (inactive)

Q: How did the growth turn out when `CCc1ccccc1-n1c(-c2ccc(Cl)cc2)cc(-c2ccc(Cl)cc2)c(C#N)c1=O` was run?
A: 87.5% (inactive)

Q: For `O=C(NCCCNc1cc(-c2cn(-c3ccccc3)nc2-c2cccc(O)c2)ccn1)c1cccc(O)c1`, which growth is on record?
A: 71.4% (inactive)

Q: How did the growth turn out when `O=C(NCCCNc1cc(-c2cn(-c3ccccc3)nc2-c2cccc(O)c2)ccn1)c1ccccc1` was run?
A: 47.6% (inactive)

Q: Which growth does the source give for `C[C@H]1[C@H]2[C@H]3CC[C@@H]4[C@@]5(C)C/C(=C/c6cccnc6)C(=O)C(C)(C)[C@@H]5CC[C@@]4(C)[C@]3(C)CC[C@]23CO[C@]1(C)[C@@H](C(=O)/C=C\c1cccnc1)C3` here?
A: -1.58% (active)

Q: Which growth does the source give for `O=C(Nc1cccc(Oc2nnc(Cl)c3ccccc23)c1)Nc1ccc(Cl)c(C(F)(F)F)c1` here?
A: -6.74% (active)

Q: For `Nc1cc2c3c(cccc3c1)C(=O)N(CCN1CCCC1)C2=O`, which growth is on record?
A: 73% (inactive)

Q: For `COc1cccc(-c2nn(-c3ccccc3)cc2-c2ccnc(NCCNC(=O)Nc3ccccc3)c2)c1`, which growth is on record?
A: 71.1% (inactive)

Q: For `Fc1ccc(CNc2c3ccccc3nc3ccccc23)cc1F`, which growth is on record?
A: 35.4% (inactive)

Q: With `COc1cccc(-c2nn(-c3ccccc3)cc2-c2ccnc(NCCNC(=O)Nc3ccc(Cl)c(Cl)c3)c2)c1` as the compound, how does the growth read?
A: 46.3% (inactive)

Q: For `c1coc(-c2c3ccc(=[N+]4CCCCC4)cc-3oc3cc(N4CCCCC4)ccc23)c1`, which growth is on record?
A: -66.5% (active)

Q: With `O=[N+]([O-])c1ccc(OCCO)cc1` as the compound, how does the growth read?
A: 92.8% (inactive)

Q: With `O=C(Nc1cccc(Cl)c1)c1cc(N=Nc2ccc([N+](=O)[O-])cc2Cl)ccc1O` as the compound, how does the growth read?
A: 70.2% (inactive)

Q: With `CC(C)(C)OC(=O)Nc1ccc2c(c1)C(NC(=O)Nc1cccc(C#N)c1)CC(C)(C)O2` (stereo unspecified) as the compound, how does the growth read?
A: 32.2% (inactive)

Q: For `c1ccc(-c2nc([P+](c3ccccc3)(c3ccccc3)c3ccccc3)c(N3CCOCC3)o2)cc1`, which growth is on record?
A: 14.9% (inactive)

Q: `Cc1ccc(Cl)c(NS(=O)(=O)c2ccc(-c3cnc(C4CC4)o3)cc2)c1` was tested. Which growth did it give?
A: 31.4% (inactive)

Q: Which growth does the source give for `COc1ccc(-c2nc3c(c(=O)n2C(C)=O)C(c2ccc(Cl)cc2)c2sc4c(Cl)cccc4c2O3)cc1` (stereo unspecified) here?
A: 24.6% (inactive)

Q: With `NC(=O)c1ccc[n+](Cc2ccc(Cl)cc2Cl)c1` as the compound, how does the growth read?
A: 107% (inactive)

Q: Which growth does the source give for `COc1cc(-c2nn(-c3ccccc3)cc2-c2ccnc(NCCNS(=O)(=O)c3ccc(Cl)cc3)n2)ccc1Cl` here?
A: 37% (inactive)

Q: How did the growth turn out when `COc1cccc(-c2nn(-c3ccccc3)cc2-c2ccnc(NCCNC(=O)Nc3cccc(C(F)(F)F)c3)c2)c1` was run?
A: 45.1% (inactive)

Q: Which growth does the source give for `Nc1n[nH]c(-c2cc(Cl)ccc2O)c1-c1ccccc1` here?
A: 72.6% (inactive)

Q: With `C[n+]1cc2cc(C(N)=O)[nH]c3c(=N)c(Cl)c(N)c1c23` as the compound, how does the growth read?
A: 101% (inactive)

Q: `CN(C)CC1C(=O)O[C@H]2[C@H]1CC/C(COC(=O)c1cc3ccccc3[nH]1)=C\CC[C@@]1(C)O[C@@H]21` (stereo partly specified) was tested. Which growth did it give?
A: -27.4% (active)
